High-throughput results: PubChem, National Center for Advancing Translational Sciences (NCATS)
The list is not random: actives were taken first. Their share in the collection is about 19%.
uPA generation: cell surface uPA generation inhibition; cell surface uPA generation assay, qHTS; Potency, µM (series often up to 38.3 µM), for inactives: at the top dose activity change, negative = inhibition, most hits filed as inhibitors; 0.31% of 330,000 active; AID 540303; active = well fitted inhibition curve with a large enough effect; inconclusive = small, poorly fitted or top-dose-only effect; inactive = no such curve, though single readings can be large or run the other way; tested in mouse RAW 264.7 cells; also: potency is read from the fitted curve at half-maximal effect; nearly all actives have a fitted effect of over 55% in size
HT1080 IDH1KD tx: toxicity to HT-1080 IDH1 knockdown cells (counter line); HT-1080 IDH1 knockdown viability, ATP luminescence, 48 h; Potency, µM (doses to about 46.1 µM), for the others: top-dose activity, negative = toxicity, most hits filed as cytotoxic; 2% of 360,000 active; AID 686971;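 also: potency is read from the fitted curve at half-maximal effect; 0% = DMSO wells and -100% = cell-free medium wells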
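Luminescent ATP read-out (CellTiter-Glo, 10 min at room temperature) after 48 h compound exposure at 37 °C gave viability of IDH1-knockdown HT-1080 cells. Activity was normalised to DMSO and cell-free wells, then fitted as concentration-response curves.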
TDP1 cell CPT: growth inhibition of DT40 Tdp1-/-;hTDP1 cells with camptothecin (screen for TDP1 inhibitors); chicken DT40 Tdp1-/-;hTDP1 cells + 20 nM CPT, ATP luminescence, 48 h; Potency, µM (highest dose often 46.2 µM), inactives show at the highest dose activity change, negative = growth inhibition, hits mostly inhibitors; 12% of 420,000 active; AID 686979; also: potency is read from the fitted curve at half-maximal effect; nearly all actives have a fitted effect of over 55% in size
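Chicken DT40 Tdp1-/- cells stably complemented with human TDP1 were seeded at 400 cells/well in medium containing 20 nM camptothecin, exposed to pin-transferred compounds, and grown at 37 °C for at least 48 hr. Viability was read as ATP luminescence.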
IL-1B inflam inh: blocks inflammasome-driven IL-1 beta release; THP-1 LPS/ATP IL-1B secretion, AlphaLISA, 16 h; active compounds read low; 4.7% of 360,000 active; AID 743279; activity change, % at 57.5 µM; in the data active = activity change below about -50%; inconclusive = mostly about -30% to -49%
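Secreted IL-1B measured by AlphaLISA bead assay after 16 h compound exposure of THP-1 cells; compounds (final up to 57.5 uM) added 1 h before LPS (250 ng/mL) and ATP (1.25 mM) stimulation; lower signal means less secretion.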
TDP1 cell noCPT: qHTS for Inhibitors of human tyrosyl-DNA phosphodiesterase 1 (TDP1): qHTS in cells in absence of CPT; DT40 Tdp1-/- hTDP1 cells, no CPT, ATP luminescence, 48 h; Potency, µM (highest dose often 46.2 µM), without a hit: at the highest dose activity change, negative = growth inhibition, most hits filed as inhibitors; 15% of 420,000 active; also: potency is read from the fitted curve at half-maximal effect; nearly all actives have a fitted effect of over 55% in size
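Compound effects on proliferation are scored in DT40 Tdp1-/-;hTDP1 cells in the absence of CPT. ATP levels (CellTiter-Glo luminescence) are recorded after a ≥48 hr, 37 °C incubation.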
HT1080-NT tox: kills 2HG-producing HT-1080-NT fibrosarcoma cells; HT-1080-NT fibrosarcoma viability, CellTiter-Glo ATP luminescence, 48 h; Potency, µM (doses to about 46.1 µM), for the others: at the top dose activity, negative = less viability, actives largely listed as cytotoxic; 1.6% of 360,000 active;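 also: NT is the 2HG producing partner of a matched IDH1 knockdown line; potency is read from the fitted curve at half-maximal effect; 0% = DMSO-treated cells and -100% = media-only wells without cells; nearly all actives have a fitted effect of over 55% in size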
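Viability by CellTiter-Glo luminescence after 48 h compound exposure at 37C of HT-1080-NT cells (750/well, RPMI, 5% FBS). % activity scaled between DMSO wells and medium-only wells, then curve-fitted and categorized by curve class.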
Active calls of the source: *; ? = inconclusive; · = no result given; ! = a repeat was not active; [ ] = remark or other dose. Unless noted, calls follow the shape of the dose curve; as a rule, active = well fitted curve in the direction sought with a large enough effect; inconclusive = small, poorly fitted or top-dose-only effect, or another doubt; inactive = no such curve, though single readings can be large; an effect the other way counts as inactive or inconclusive. Unless noted, % is scaled to controls: 0 for no effect and ±100 for the full control effect.

SMILES | uPA generation | HT1080 IDH1KD tx | TDP1 cell CPT | IL-1B inflam inh | TDP1 cell noCPT | HT1080-NT tox
Nc1nc(N)c(-c2cccc(C(F)(F)F)c2)c(Cc2cccc(C(F)(F)F)c2)n1 | -13% | 4.6µM* | 2.9µM* | -81* | 1.3µM* | ?
CCCCCCSc1ccc([C@@H]2[C@H]3C(=O)N(CC)C(=O)[C@H]3[C@]3(C(=O)OC)CCCN23)cc1 | -8% | -14% | 21µM* | -1 | ? | -1%
NCCC1CCCC(CCN)N1 (configuration not stated) | -2% | 6% | -7% | 12 | -2% | 24%
COc1ccc([C@@H]2C[C@H]3CN(Cc4ccccc4OC)C(=O)[C@]34CCCN24)cc1C | -3% | -24% | ? | 15 | 18µM* | -19%
COc1cccc(/C=C2/Sc3ccc(C(=O)NCCN4CCCC4)cc3NC2=O)c1 | 6% | -9% | 16µM* | ? | ? | -12%
CN(CC(=O)Nc1ccc(OC(F)(F)F)cc1)C(=O)Cc1c(Cl)cccc1Cl | -1% | -2% | -14% | -55* | ? | -3%
O=C1C=CC2=C3c4cc(O)c(O)cc4CC3(O)COC2=C1O (configuration not stated) | -9% | -17% | 16µM*! | -3 | ? | -26%
COc1ccc(CN(C)C(=O)Cc2c[nH]c3ccccc23)cc1 | 0% | -2% | -3% | 41 | -1% | -2%
CCOC(=O)c1ccccc1NC(=O)c1ccc2c(=O)n3c(nc2c1)CCCCC3 | 5% | 6% | ? | 0 | ? | 0%
CC(=O)Nc1ccc(S(=O)(=O)NC2(C(F)(F)F)NC(=O)N(c3ccc(C)cc3)C2=O)cc1 (configuration not stated) | 3% | -2% | -4% | -1 | 0% | -1%
CCCc1ccc(OCC(=O)Nc2sc3c(c2C(=O)OC)CCCCC3)cc1 | · | · | 4% | · | ? | ·
O=C(COC(=O)c1ccc(F)cc1Cl)NC1CC1 | · | 2% | 4% | -7 | 4% | -1%
O=C(Cc1cccc2ccccc12)N/N=C/c1ccc(O)c([N+](=O)[O-])c1 | 3% | -12% | 20% | 13 | -16% | -3%
O=c1[nH]c(CN2CCN(c3ccc(O)cc3)CC2)nc2scc(-c3ccc(Cl)cc3)c12 | 5µM* | 21µM* | 3.7µM* | 0 | 4.6µM* | ?
CCOC(=O)C1CCCN(CCC(=O)Nc2ccc(Br)cc2)C1 (configuration not stated) | 0% | -19% | ? | -60* | ? | -2%
COc1ccc(NC(=O)N2CC[C@@]3(CCCN(C(=O)c4cccn4C)C3)C2)cc1 | · | · | 1% | · | -10% | ·
Cn1c(=O)c2sccc2n2c(CCC(=O)N3CCN(c4ccccc4)CC3)nnc12 | · | · | ? | · | -29% | ·
COc1ccc(/C=N/NC(=O)c2cccnc2)cc1CN1CCc2cc(OC)c(OC)cc2C1C (configuration not stated) | 9% | -12% | -2% | 50 | -19% | -13%
COc1ccc(NC(=O)CN(C)C(=O)c2ccc(NS(=O)(=O)c3ccc4[nH]c(=O)[nH]c4c3)cc2)cc1 | 17% | 12% | 8% | 5 | 5% | 5%
O=C(COC(=O)c1ccc[n+]([O-])c1)Nc1ccccc1OC(F)F | -1% | 13% | -22% | -1 | -16% | 11%
CCNC(=O)C1(C)CCN(C(=O)c2c(F)cccc2F)C1 (configuration not stated) | · | 21% | -4% | 28 | -6% | 15%
O=C(c1cc(C2CC2)nn1-c1ccccc1)N1CCN(c2ccccc2O)CC1 | -4% | 19% | ? | ? | 16µM* | 12%
O=C(NN1C(=O)/C(=C\c2cccnc2)SC1=S)C(c1ccccc1)c1ccccc1 | -6% | -13% | ? | 7 | 26µM* | -2%
Cc1ccc(Cl)cc1NC(=S)N(CCCN1CCN(C)CC1)Cc1cccs1 | -12% | ? | 1% | -9 | -16% | -20%
